Compound activity as filed in PubChem.
Shown are actives, neighbours in structure and some others; about 9.8% of the full set was active somewhere.
HTT cytoprotect: protects HTT-Q103 PC12 cells, measured by ATP. PC12 HTT-Q103 induced, cytoprotection, ATP luminescence, 40 h. Potency, µM (doses to about 56.4 µM), inactives show cytoprotection (ATP increase), most hits filed as activators. hit rate 0.14% among 230,000; active = well fitted curve in the direction sought with a large enough effect; inconclusive = small, poorly fitted or top-dose-only effect, or another doubt; inactive = no such curve, though single readings can be large; an effect the other way counts as inactive or inconclusive; also: potency is read from the fitted curve at half-maximal effect; % of control where 0% means no effect; nearly all actives have a fitted effect of over 45% in size
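Compounds added alongside 100 nM tebufenozide, which induces toxic Q103 huntingtin exon 1-GFP in stable PC12 cells; surviving cells quantified by luminescent ATP measurement. Medium: phenol red-free DMEM, 5% equine and 5% calf serum.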
CBFb RUNX1 block: inhibitors of human CBF-beta and RUNX1 interaction. Q01196+Q13951. AlphaScreen CBFb-His/RUNX1-biotin binding, biochemical. 230,000 tested, under 10 active. Potency, µM (top dose mostly 59.8 µM), inactives show top-dose activity, negative = inhibition, hits mostly inhibitors. AID 1477; active = well fitted curve in the direction sought with a large enough effect; inconclusive = small, poorly fitted or top-dose-only effect, or another doubt; inactive = no such curve, though single readings can be large; an effect the other way counts as inactive or inconclusive; also: % of control where 0% means no effect
Target sequence (Q01196 whole entry, looked up): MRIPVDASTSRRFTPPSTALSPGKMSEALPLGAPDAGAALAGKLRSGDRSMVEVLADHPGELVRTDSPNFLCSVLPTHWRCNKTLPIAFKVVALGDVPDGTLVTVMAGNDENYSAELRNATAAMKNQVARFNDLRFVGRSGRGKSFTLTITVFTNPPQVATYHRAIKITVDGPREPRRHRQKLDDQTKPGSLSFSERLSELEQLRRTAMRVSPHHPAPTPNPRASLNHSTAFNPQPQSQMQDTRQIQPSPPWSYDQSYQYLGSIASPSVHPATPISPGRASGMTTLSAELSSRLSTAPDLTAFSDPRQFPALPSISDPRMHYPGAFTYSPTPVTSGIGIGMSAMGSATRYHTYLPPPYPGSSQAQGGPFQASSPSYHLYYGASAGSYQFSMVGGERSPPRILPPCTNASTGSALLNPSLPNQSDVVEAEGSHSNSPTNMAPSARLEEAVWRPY
Target sequence (Q13951 whole entry, looked up): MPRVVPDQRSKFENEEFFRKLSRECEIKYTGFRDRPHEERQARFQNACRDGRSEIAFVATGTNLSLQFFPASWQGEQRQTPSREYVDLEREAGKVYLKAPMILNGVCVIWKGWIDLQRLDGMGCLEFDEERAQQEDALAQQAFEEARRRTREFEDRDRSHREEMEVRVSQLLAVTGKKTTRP
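Inhibition was taken as any reduction in AlphaScreen signal from the CBF-beta–RUNX1 pair (His and biotin tags, 30 nM each), measured after compound (15 min) and bead (90 min) incubations at room temperature.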
HttQ103 aggreg: mutant huntingtin aggregation inhibition | PC12 HttQ103-GFP aggregates, Acumen cytometry, 40 h | Potency, µM (highest dose often 46.1 µM), without a hit: top-dose activity change, negative = inhibition, actives largely listed as inhibitors | hit rate 1.1% among 220,000 | AID 1688; active = well fitted curve in the direction sought with a large enough effect; inconclusive = small, poorly fitted or top-dose-only effect, or another doubt; inactive = no such curve, though single readings can be large; an effect the other way counts as inactive or inconclusive; also: potency is read from the fitted curve at half-maximal effect; % is scaled to controls: 0 for no effect and ±100 for the full control effect; nearly all actives have a fitted effect of over 60% in size
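Multiplexed with ATP-based cell death, this channel scores GFP aggregates in PC12 cells expressing inducible HTTex1-Q103-GFP. Induction used 100 nM tebufenozide; compounds were tested in concentration series.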
JMJD2E inh: blocks human JMJD2E demethylase activity | B2RXH2 | JMJD2E catalytic domain, FDH-coupled NADH fluorescence (FDH is formaldehyde dehydrogenase) | Potency, µM (titrated, usually from 57.1 µM), for the others: at the highest dose activity change, negative = inhibition, actives largely listed as inhibitors | hit rate 1.6% among 230,000;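 also: potency is read from the fitted curve at half-maximal effect; 0% = wells with enzyme and -100% = buffer wells without enzyme; nearly all actives have a fitted effect of over 50% in size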
HPGD inh: blocks human HPGD enzyme activity. purified HPGD, NADH fluorescence kinetic, PGE2 substrate. hit rate 4.3% among 150,000. Potency, µM, for inactives: top-dose activity change, negative = inhibition, most hits filed as inhibitors. AID 894. P15428; also: potency is read from the fitted curve at half-maximal effect; % is scaled to controls: 0 for no effect and ±100 for the full control effect
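NADH formation kinetics: reaction with 30 uM PGE2 and 1 mM NAD+ (final), 20 nM enzyme, Tris-HCl pH 8 with Tween 20, after 15 min compound preincubation at room temperature. Fluorescence change, last versus first of five reads.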
ALDH1A1 block: blocks purified human ALDH1A1 activity; P00352; Purified ALDH1A1, NADH fluorescence, propionaldehyde substrate; Potency, µM (titrated, usually from 75.3 µM), for inactives: at the highest dose activity, negative = inhibition, actives largely listed as inhibitors; hit rate 7.3% among 220,000; AID 1030;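 also: potency is read from the fitted curve at half-maximal effect; plate controls were no enzyme wells and a reference inhibitor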
Numbers without * were called inactive; ? = inconclusive; / = no result given; ! = a repeat was not active; [ ] = dose if it differs, or a comment. Unless noted, calls follow the shape of the dose curve; as a rule, active = well fitted inhibition curve with a large enough effect (not every such curve was filed as active); inconclusive = small, poorly fitted or top-dose-only effect, or another doubt; inactive = no such curve, though single readings can be large or run the other way.

SMILES | HTT cytoprotect | CBFb RUNX1 block | HttQ103 aggreg | JMJD2E inh | HPGD inh | ALDH1A1 block
CC(C(=O)Nc1cccnc1)n1cc([N+](=O)[O-])cn1 (configuration not stated) | -1% | 18% | 3% | 1% | / | 14%
Cc1onc(-c2ccccc2)c1C(=O)Nc1cccnc1 | -23%[10 µM] | 5% | -18% | ? | -8% | ?
COc1ccc(NC(=O)CC2C(=O)N(C)C(=S)N2CCc2ccccc2F)cc1 (configuration not stated) | 8% | -2% | 3% | 0% | / | 4µM*
CCOC(=O)C(=O)/C(=C\N(C)C)c1onc(-c2ccccc2Cl)c1C(=O)OC | -7%[10 µM] | 11% | -15% | -2% | 14µM* | ?
COc1cc(N=Nc2cccc(S(N)(=O)=O)c2)c2ccccc2c1N | -21%[10 µM] | ? | 10%[9.22 µM] | ? | -12% | 7.9µM*!
CCOC(=O)c1c(/N=C/c2cccc([N+](=O)[O-])c2O)sc2c1CCC2 | 16%[10 µM] | -15% | -5%[9.22 µM] | -13% | / | ?
CCOC(=O)c1c(N)sc(C(=O)N2CCCC(C(N)=O)C2)c1C (configuration not stated) | / | / | / | / | -5% | ?
Cc1ccc2[nH]c3c(NCc4ccco4)ncnc3c2c1 | -89%[0.074 µM] | -8% | 11µM* | ? | ? | ?
CCc1n[nH]c(=S)n1/N=C/c1ccccc1OCc1ccc(Cl)cc1 | -10% | 3% | -5% | 6% | / | 7%
Cc1cc(NC(=O)C2C3C(=O)N(Cc4ccc(Cl)cc4)C(C(=O)NCc4ccccc4)C34C=CC2(C)O4)no1 (configuration not stated) | 3% | 5% | 16% | 10% | -1% | 3%
COc1ccc(NC(=O)CCN2CCN(S(=O)(=O)c3cc(Cl)ccc3Cl)CC2)cc1 | -18% | -2% | -6% | 12% | -11% | -1%
O=C1c2cccc(OCC(=O)N3CCCc4ccccc43)c2CCN1Cc1ccc(Br)cc1 | -14%[10 µM] | -7% | -13%[9.22 µM] | -1% | -6% | 7.9µM*
O=C1C(=O)N(CC(=O)N2CCCC2)c2ccccc21 | / | 13% | 9% | -3% | / | 3.5µM*
CCC(=O)OCC(=O)[C@@]1(OC(=O)CC)[C@@H](C)C[C@@H]2[C@H]3CCC4=CC(=O)C=C[C@]4(C)[C@@]3(F)[C@@H](O)C[C@@]21C | / | -9% | / | / | -8% | -1%
COC(=O)/C(=C/c1ccco1)NC(=O)c1ccco1 | -13%[10 µM] | 8% | 12% | -3% | -17% | 10µM*
O=C(N/N=C/C=C\c1ccco1)c1cccs1 | -47% | 8% | 0% | ? | / | 28µM*
O=[N+]([O-])c1ccc(N2CCCCCC2)c(S(=O)(=O)N2CCCCC2)c1 | 26% | -24% | 12% | -2% | -13% | 25µM*
CC(C)CC1NC(=O)N(CC(=O)Nc2ccc3c(c2)CCC3)C1=O (configuration not stated) | 19%[10 µM] | 9% | 17% | 15% | / | 3%
COC(=O)c1cc(-c2ccccc2)sc1NC(=O)CN1C(=O)c2ccccc2C1=O | -22% | 4% | 3% | -2% | ? | 25µM*
O=C(CSc1nnc(-c2ccccn2)n1Cc1ccco1)c1ccc(Cl)cc1 | -20% | -28% | 22% | -8% | ? | 20µM*
COc1cccc2sc(N(C)c3ccccc3)nc12 | -96% | 6% | 0%[9.22 µM] | 4% | ? | -10%
O=C(NCC1CCCO1)C1CCC(=O)N1Cc1ccc(F)cc1 (configuration not stated) | -2% | 0% | -1% | -4% | -8% | 5%
CCn1c(C)cc(/C=C2/SC(=S)N(CC(=O)O)C2=O)c1C | / | -2% | -13% | -14% | / | 12%
Cc1nn2c(COc3ccc(NC(=O)c4ccccc4Cl)cc3)nnc2c2ccccc12 | / | -10% | -8% | 6% | 14µM* | 5%
COc1ccc(C)cc1S(=O)(=O)N(CC(=O)N1CCOCC1)Cc1ccccc1 | -5% | 11% | -2% | 1% | -4% | -6%
SMILES | HTT cytoprotect | CBFb RUNX1 block | HttQ103 aggreg | JMJD2E inh | HPGD inh | ALDH1A1 block
CCn1cc(/C=N\NC(=O)c2ccc(F)cc2)cn1 | / | -3% | -5% | -28% | -4% | 3%
Cc1ccc(O)c(C(=O)c2cnn(-c3ccccc3)c2)c1 | -18% | -3% | ? | 6% | 3.5µM* | -5%
COCCN(C(=S)Nc1cc(C)cc(C)c1)C(C)c1ccco1 (configuration not stated) | ? | 1% | -3% | -1% | / | 12%
CC(C)N(C(=O)CSc1nnc(CNc2ccc(F)cc2)o1)C(C)C | -5%[10 µM] | -9% | 15% | -4% | -11% | 1%
O=C(CSc1nccn1-c1ncc(C(F)(F)F)cc1Cl)c1ccc(Cl)cc1 | 9% | -2% | 10% | 6% | -11% | -8%
Cc1sc(NC(=O)C2CCCCC2C(=O)O)c(C(N)=O)c1-c1ccccc1 (configuration not stated) | -75% | 2% | -9% | 14% | -14% | -12%
Cc1ccc(S(=O)(=O)NCCCOC(=O)Nc2ccncc2)cc1 | -11% | 0% | -17% | 6% | -6% | 16µM*
OC(CNCC(c1ccco1)N1CCCCC1)c1ccccc1 (configuration not stated) | 12%[10 µM] | 3% | 5% | ? | 2% | 18µM*
Cc1c(Cl)cccc1NC(=S)N(Cc1cccs1)C1CCCC1 | ? | -3% | -8% | -5% | / | ?
COc1ccc(Nc2nnc(SCc3cc(=O)n4ccsc4n3)s2)cc1 | -29% | ? | 0% | ? | 32µM* | 14µM*
CC1CC(C)C[N+](=C2C=C(N3CCCC3)CC(C)(C)C2)C1 (configuration not stated) | -58%[10 µM] | 3% | ? | -4% | / | -4%
CCCCCCS(=O)[C@H]1CS(=O)(=O)C[C@@H]1S(=O)CCCCCC (some centres not stated) | -1%[0.074 µM] | 0% | 24% | -3% | 13µM* | ?
CCN(CC)CCNc1ccc(CO)c2sc3ccccc3c(=O)c12 | -331% | -6% | 13µM* | -9% | -7% | -2%
COc1cccc(/C=N/NC(=O)CSc2nnc(C)n2-c2ccccc2)c1O | -54% | -4% | 7.9µM* | 28µM* | -7% | 3%
Cc1cc(C(=O)CSc2nnnn2-c2ccccc2)c(C)n1-c1ccc2c(c1)OCO2 | / | -13% | 1% | 1% | -19% | 0.25µM*
CCOC(=O)CSc1nc(C)c(C(C)=O)cc1C#N | 4%[10 µM] | -6% | 0% | -2% | 22µM* | 20%
O=C(CSc1nc2ccccc2o1)c1cc2ccccc2oc1=O | 18%[10 µM] | -23% | -20% | ? | -6% | -4%
